From PubChem BioAssay
Beta2AR agonist: beta2AR agonists driving receptor internalization, primary screen, cell-based, FAP fluorogen, flow cytometry. Am2.2-beta2AR cells. Beta-2 adrenergic receptor (Homo sapiens), P07550. response, % (concentration not given with the values). AID 504454, 2011. hit rate 0.43% among 340,000;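 active = response above a set limit, near 3 SD of response in nonfluorescent compounds, cut at about 42% in these data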
CF NFkB block: inhibitors of PAF-induced NF-kB signaling, primary screen, cell-based, GFP fluorescence, uHTS | KKLEB NF-kB-GFP reporter, GFP fluorescence overnight | inhibition, % at 5 µM | hit rate 0.86% among 360,000 | AID 588850, 2011;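 active = at least 50% inhibition at 5 µM, scaled per plate between neutral and stimulator controls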;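 also: PAF is a Pseudomonas aeruginosa culture filtrate used as stimulus; plate controls were PAF-stimulated DMSO wells for no effect and unstimulated DMSO wells for full effect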
MITF TRPM1 inh: inhibitors of MITF-dependent TRPM1 promoter reporter, primary screen, cell-based, SK-MEL-5, single point, luciferase. SK-MEL-5 TRPM1 promoter luciferase, 24 h. inhibition, % at 12.5 µM. hit rate 0.83% among 330,000;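 active = mean inhibition across replicates of 60% or more, whatever share of single replicates reaches that level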
KKLEB tox: cytotoxicity in KKLEB CF airway cells, primary screen, cytotoxicity control for CF NF-kB inhibitor project, cell-based, uHTS, fluorescence assay plates; KKLEB CF airway cells viability, ATPlite luminescence, overnight; hits give low values; cells stimulated with P. aeruginosa culture filtrate; hit rate 0.36% among 360,000; activity change (cytotoxicity), % at 5 µM;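 active = corrected activity change at or below -50% at 5 µM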
HIF-2a block: HIF-2a reporter inhibitors, primary screen, luminescence, 786-0 RCC cells; 786-0 RCC cells HIF-2a reporter, luciferase luminescence, overnight; inhibition, % at 18.8 µM; hit rate 0.72% among 360,000;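 active = inhibition of the luminescence signal of 40% or more relative to plate controls, in a single-dose primary screen at 18.75 µM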
Peg3 prom inh-1: Peg3 promoter-driven luciferase inhibitors, primary screen, cell-based, HeLa, luciferase luminescence; HeLa PEG-Prom luciferase reporter, overnight; inhibition, % at 20 µM; hit rate 1.7% among 360,000;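 active = inhibition of at least 50% at 20 µM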
Peg3 prom inh-2: Peg3 promoter reporter inhibitors, retest, confirmation, cell-based, HeLa, luciferase reporter, single concentration; hit rate 84% among 1,300; HeLa PEG-Prom luciferase reporter, luminescence, overnight; inhibition, % at 20 µM; AID 602417, 2012; shares compounds with Peg3 prom inh-1;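 active = at 20 µM dose, 40% or more inhibition averaged across four replicates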
CF NFkB conf: inhibitors of PAF-induced NF-kB signaling, retest, confirmation, cell-based, GFP fluorescence, single concentration | shares compounds with CF NFkB block | KKLEB CF airway cells, overnight | inhibition, % at 5 µM | hit rate 64% among 1,300 | AID 602472, 2012; in the data active = inhibition above about 40%;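 also: stimulus PAF is a Pseudomonas aeruginosa filtrate and not platelet activating factor; plate controls were DMSO wells with stimulus for no effect and unstimulated DMSO wells for full effect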
Mdm2-MdmX confirm: retested Mdm2-MdmX interaction blockers, confirmation, cell-based, luminescence, single concentration, set 2; inhibition, % at 8 µM; SaOS-2 split-luciferase Mdm2/MdmX complementation; AID 504601, 2011; shares compounds with HIF-2a block; hit rate 99% among 740;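 active = mean inhibition of the luminescence signal across two replicates at or above 26 percent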
Target sequence (O15151 whole entry, looked up): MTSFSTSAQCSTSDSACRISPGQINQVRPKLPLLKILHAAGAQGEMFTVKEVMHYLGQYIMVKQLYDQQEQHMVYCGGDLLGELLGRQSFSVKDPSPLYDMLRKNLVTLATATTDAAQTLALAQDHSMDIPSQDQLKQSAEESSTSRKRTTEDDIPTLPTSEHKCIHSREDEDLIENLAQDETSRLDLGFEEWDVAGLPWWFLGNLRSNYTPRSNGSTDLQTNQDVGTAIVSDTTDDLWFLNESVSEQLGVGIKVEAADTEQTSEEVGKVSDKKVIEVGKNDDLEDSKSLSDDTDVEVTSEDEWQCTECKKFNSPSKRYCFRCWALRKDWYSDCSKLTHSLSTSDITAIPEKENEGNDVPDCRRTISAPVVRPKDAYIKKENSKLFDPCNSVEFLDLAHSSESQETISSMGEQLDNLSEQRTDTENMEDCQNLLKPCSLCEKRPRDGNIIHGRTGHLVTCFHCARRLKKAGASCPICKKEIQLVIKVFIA
Target sequence (Q00987 whole entry, looked up): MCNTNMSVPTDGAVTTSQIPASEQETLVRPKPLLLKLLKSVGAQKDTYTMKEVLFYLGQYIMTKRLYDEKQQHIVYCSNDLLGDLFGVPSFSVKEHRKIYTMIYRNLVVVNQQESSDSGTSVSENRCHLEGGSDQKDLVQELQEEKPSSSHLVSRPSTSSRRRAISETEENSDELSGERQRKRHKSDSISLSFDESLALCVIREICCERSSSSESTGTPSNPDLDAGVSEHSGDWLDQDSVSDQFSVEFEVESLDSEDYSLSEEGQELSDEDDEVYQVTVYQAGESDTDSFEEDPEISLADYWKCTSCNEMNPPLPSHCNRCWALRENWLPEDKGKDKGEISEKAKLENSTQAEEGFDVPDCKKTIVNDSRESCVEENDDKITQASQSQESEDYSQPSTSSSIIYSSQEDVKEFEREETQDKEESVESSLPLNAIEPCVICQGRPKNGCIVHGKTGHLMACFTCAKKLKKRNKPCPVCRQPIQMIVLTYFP
HIF-2a inh conf: HIF-2a reporter inhibitor retest, confirmation, luminescence, 786-0 RCC cells; shares compounds with HIF-2a block; inhibition, % at 18.8 µM; hit rate 56% among 1,800; HIF-2a luciferase reporter luminescence, overnight;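 active = mean inhibition across four replicates of at least 40 percent at the single tested concentration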
HIF-1a counter: HIF-1a luciferase reporter signal reduction – MiaPaCa-2 cells, single concentration, counter-screen for HIF-2a inhibitor project, confirmation. inhibition, % at 18.8 µM. shares compounds with HIF-2a block. MiaPaCa-2 HIF-1a luciferase reporter, desferoxamine, overnight. hit rate 72% among 1,800;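 active = mean inhibition of the reporter signal across four replicates at the single tested dose of 50% or more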
* hit, by the source's call; x = no result given. In the library only some 2.8% were active in any assay of this set; here they are far more common.

SMILES	Beta2AR agonist	CF NFkB block	MITF TRPM1 inh	KKLEB tox	HIF-2a block	Peg3 prom inh-1	Peg3 prom inh-2	HIF-2a inh conf	HIF-1a counter	others
O=C(Nc1ccc(S(=O)(=O)NC2=NCCCCC2)cc1)c1ccc([N+](=O)[O-])s1	16.1	39.0	89.0*	-1.0	59.9*	68.7*	76.8*	21.0	106.1*
Cc1cc2sc3ccc(C#CC4(O)CCCCC4)cc3c(=O)c2cc1C	11.5	-4.3	96.4*	-40.0	92.8*	98.8*	97.4*	97.2*	103.2*	Mdm2-MdmX confirm=101.5*
CCCC(=O)NC(c1ccccc1Cl)c1ccc2cccnc2c1O (stereo not drawn)	1.7	12.7	x	-7.8	4.2	52.9*	61.9*	x	x	Mdm2-MdmX confirm=91.5*
O=C1c2ccccc2S(=O)(=O)N1Cc1nc2ccccc2s1	-6.8	1.2	70.4*	-0.6	67.5*	93.4*	57.8*	76.3*	74.8*
COCCn1c(=O)[nH]c(=O)c2c1nc(-c1ccc(-c3ccc(Cl)cc3[N+](=O)[O-])o1)n2Cc1ccccc1	28.3	-15.1	22.4	-5.2	-9.4	43.6	x	x	x
COc1ccc(NC(=O)CN(C)CC(=O)Nc2cccc(F)c2)cc1S(=O)(=O)N1CCCCC1	-6.7	0.3	12.7	-1.7	18.8	21.5	x	x	x
COc1ccc(OC)c2sc(NC(=O)CCSc3ccccc3)nc12	-1.1	24.0	-5.1	-1.1	3.7	29.1	x	x	x
O=C(NCc1ccc(C(F)(F)F)cc1)c1cccc2c(-c3ccc(F)c(F)c3)coc12	x	-20.7	x	12.6	-25.4	-4.3	x	x	x
COCCn1c(C)cc(C2=NNC(=NC3CC3)SC2)c1C	3.9	-19.3	102.1*	-1.9	92.6*	104.4*	95.3*	98.8*	105.3*	Mdm2-MdmX confirm=101.0*
O=C(O)C(Cc1ccccc1)N1C(=O)C2C3CCC(C3)C2C1=O (stereo not drawn)	x	19.3	x	-5.8	0.4	2.0	x	x	x
CC(=O)Nc1ccc(NC(=O)c2nc(S(=O)(=O)Cc3cccc(C)c3)ncc2Cl)cc1	17.8	102.1*	49.4	-30.7	-23.3	102.3*	96.4*	x	x	CF NFkB conf=82.4*;Mdm2-MdmX confirm=103.0*
CCCC(C)(C)C(=O)N1CCC1(C)C(=O)Nc1cccc(OC)c1 (stereo not drawn)	x	9.3	x	-2.9	2.2	0.6	x	x	x
O=C(C[C@H]1C/C=C\C[C@@H](Cc2ccc(F)cc2)C(=O)O[C@@H](c2ccccc2)CNC1=O)N[C@@H](CO)Cc1ccccc1	3.0	5.6	-7.6	-6.1	8.0	43.3	x	x	x
C[C@@H]1CN([C@@H](C)CO)C(=O)CCCn2cc(nn2)CO[C@H]1CN(C)S(=O)(=O)c1ccccc1C#N	x	3.6	x	8.6	12.1	-6.9	x	x	x
O=C(Nc1cc(S(=O)(=O)N2CCOCC2)ccc1Cl)c1cc([N+](=O)[O-])ccc1Cl	-4.1	23.4	36.2	9.6	61.6*	108.9*	84.2*	49.7*	10.2
COc1cccc(NC(=O)c2nc(S(C)(=O)=O)ncc2Cl)c1	15.9	87.6*	57.0	-37.3	68.1*	107.8*	97.7*	64.6*	10.9	CF NFkB conf=61.0*;Mdm2-MdmX confirm=100.7*
Cc1cc(C)c2cc(C#N)c(NCCCNC(=O)c3cccnc3)nc2c1	x	0.1	x	-1.2	-11.3	13.4	x	x	x
O=C(Nc1ccc2ccccc2c1)C(c1ccccc1F)n1c(=O)c(-c2cc3ccccc3[nH]2)nc2ccccc21 (stereo not drawn)	x	x	x	x	-31.9	x	x	x	x
C=CCn1c(SCc2ccc(OC)cc2)nnc1-c1cccnc1	1.1	-3.5	9.2	-4.4	4.5	9.3	x	x	x
Cc1ccc(-c2nnc(SCC(=O)Nc3ccccc3F)o2)cc1	1.1	-11.2	76.4*	-21.6	77.2*	88.6*	85.3*	88.7*	95.6*
Cc1cc(C)c2ccc(N)nc2c1O	17.1	-28.1	74.5*	-3.1	8.9	69.8*	58.1*	x	x	Mdm2-MdmX confirm=89.2*
CNC[C@H](CC1CCCCC1)NC[C@H](Cc1ccccc1)NCCC12CC3CC(CC(C3)C1)C2	51.6*	64.8*	48.7	-84.9*	95.9*	98.7*	100.0*	16.1	104.2*	Mdm2-MdmX confirm=102.7*
CCCS(=O)(=O)c1cnc(C2COc3ccccc3O2)nc1N (stereo not drawn)	1.9	-4.1	72.3*	-8.1	81.2*	87.8*	76.5*	89.2*	89.7*
C(=NN1CCCCCC1)c1ccc2ccccc2n1	0.3	1.7	93.2*	-84.1*	87.4*	91.0*	95.7*	96.9*	103.3*
Cc1ccc(NC(=O)c2ccc(CSc3nnc(-c4ccncc4)n3C)cc2)cc1	0.0	6.1	-14.3	-14.1	-36.5	-52.9	x	x	x
SMILES	Beta2AR agonist	CF NFkB block	MITF TRPM1 inh	KKLEB tox	HIF-2a block	Peg3 prom inh-1	Peg3 prom inh-2	HIF-2a inh conf	HIF-1a counter	others
CNC(=O)COC(=O)c1ccccc1C(=O)c1ccc(Cl)c([N+](=O)[O-])c1	16.4	90.5*	89.2*	-40.3	71.3*	100.1*	98.9*	30.2	104.0*	CF NFkB conf=111.7*
COc1cccc(-c2sc3ccccc3c2-c2ccc(OCCN(C)C)cc2)c1	64.8*	49.0	18.3	-38.8	78.8*	94.5*	98.6*	18.6	106.7*
COC(=O)c1nn(-c2ccc3c(c2)CCN3C(C)=O)cc1O	-15.2	-19.4	72.2*	-1.3	77.8*	89.5*	83.6*	-130.8	46.3
CCNC(=O)C1(C)CCCN(Cc2ccc(-n3ccnc3)cc2)C1 (stereo not drawn)	x	2.7	x	-11.6	2.7	-6.3	x	x	x
CN(C)CCCN1C(=O)c2cccc3cccc(c23)C1=O	-5.4	-71.7	9.0	13.1	23.9	27.3	x	x	x
O=C(NCc1ccccc1)C(c1cc2ccccc2o1)n1c(=O)c(-c2ccco2)nc2ccccc21 (stereo not drawn)	x	x	x	x	-162.3	x	x	x	x
COc1ccccc1C(=O)N1CCN(C(=O)[C@H]2O[C@@H](n3cnc4c(N)ncnc43)[C@H](O)[C@@H]2O)CC1	x	-14.4	x	-6.8	13.1	16.5	x	x	x
